This note sets out measurements from PubChem BioAssay AID1347420 (Sanford-Burnham Center for Chemical Genomics, 2020).

Broadly, the inhibition is the relative decrease from the control value, in per cent.

In all, about 1,300 compounds went through this assay and about 980 (75%) were called active. Inconclusive results (about 4%) are left out. This is one part of the list. Unmarked numbers belong to inactive results.

Sulfhydryl oxidase 1 (Homo sapiens), sequence (O00391 whole entry, looked up): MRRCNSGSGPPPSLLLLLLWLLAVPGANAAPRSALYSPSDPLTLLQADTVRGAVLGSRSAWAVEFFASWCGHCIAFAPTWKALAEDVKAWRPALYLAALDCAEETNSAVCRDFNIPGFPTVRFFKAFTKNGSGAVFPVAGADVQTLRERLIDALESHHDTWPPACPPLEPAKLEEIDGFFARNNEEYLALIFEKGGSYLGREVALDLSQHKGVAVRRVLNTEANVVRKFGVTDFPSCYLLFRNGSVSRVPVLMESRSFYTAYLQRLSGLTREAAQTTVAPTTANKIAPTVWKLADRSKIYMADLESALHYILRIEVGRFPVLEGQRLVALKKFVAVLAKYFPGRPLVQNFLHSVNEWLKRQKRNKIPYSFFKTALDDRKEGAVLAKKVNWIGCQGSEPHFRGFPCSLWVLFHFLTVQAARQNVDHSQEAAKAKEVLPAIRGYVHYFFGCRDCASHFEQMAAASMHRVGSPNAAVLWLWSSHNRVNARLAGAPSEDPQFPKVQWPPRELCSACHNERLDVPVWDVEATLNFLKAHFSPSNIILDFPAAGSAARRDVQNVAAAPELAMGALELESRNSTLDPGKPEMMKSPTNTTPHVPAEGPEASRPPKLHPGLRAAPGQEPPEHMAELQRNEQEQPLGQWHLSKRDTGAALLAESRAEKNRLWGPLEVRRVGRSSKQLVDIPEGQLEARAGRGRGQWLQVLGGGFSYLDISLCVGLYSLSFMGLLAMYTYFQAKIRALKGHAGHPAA

The experiment addresses Sulfhydryl oxidase 1 (Homo sapiens) (UniProt O00391). In words: QSOX1 enzyme inhibitors, primary screen, biochemical, HyperBlu H2O2 luminescence, HTS (AID 1347420). Further: values above 100% were filed as inconclusive. The note with it: recombinant QSOX1, HyperBlu H2O2 luminescence; at 12.5 µM; stronger effect = higher value; active = any value above zero.
For the compound `CCCCCN(C)CCC(O)(P(=O)(O)O)P(=O)(O)O`, the inhibition is -4.8%. As for `CNCCc1cnc(CCC(c2ccccc2)c2ccccc2)[nH]1`, the inhibition was 14.6% (active). The figure for `COc1ccc(-c2cc3ncc(C)n3c(Nc3ncccc3C(N)=O)n2)cc1OC` is 20.4% (active). As for `NO`, the figure is -43.8%. Turning to `CCN1CCc2nc(N)oc2CC1`, the inhibition is 48.7% (active). As for `NC(N)=NC(=O)c1nc(Cl)c(N2CCCCCC2)nc1N`, the figure is 24.3% (active); as for `COC(=O)[C@@H]1[C@H]2C[C@H]3c4[nH]c5ccccc5c4CCN3C[C@@H]2CC[C@@H]1O`, -38.2%. As for `CCN(CC)CCOC(=O)c1cc(Cl)c(N)cc1OC`, the figure is 7.6% (active). As to `Nc1ncnc2nc(-c3ccc(N4CCOCC4)nc3)cc(-c3cccc(Br)c3)c12`, the inhibition is -3%. As for `S=C(S)N1CCCC1`, the figure is 86.2% (active); as for `O=C(O)CN(CCN(CC(=O)O)CC(=O)O)CCN(CC(=O)O)CC(=O)O`, 25.6% (active).

With `CC(C)NCC(O)COc1cccc2ccccc12` (centres undefined), the inhibition is 10.3% (active). The figure for `N#C/C(=C\c1ccc(-c2cc(Cl)ccc2Cl)o1)C(=O)Nc1cccc2ncccc12` is 6.8% (active); for `COc1cc(CNC(=O)CCCCCCC(C)C)ccc1O` it is 15.1% (active); for `O=C(O)CCc1ccc(NCc2cccc(Oc3ccccc3)c2)cc1` it is 41.7% (active). The figure for `CC(=O)O[C@H]1C(=O)[C@@]2(C)C([C@H](OC(=O)c3ccccc3)[C@]3(O)C[C@H](OC(=O)[C@H](O)[C@@H](NC(=O)c4ccccc4)c4ccccc4)C(C)=C1C3(C)C)[C@]1(OC(C)=O)CO[C@@H]1C[C@@H]2O` (some centres undefined) is -4.9%. Turning to `Brc1c(Br)c(Br)c2n[nH]nc2c1Br`, the inhibition is 29.4% (active). Take `COc1ccc(Cc2nccc3cc(OC)c(OC)cc23)cc1OC`: the inhibition was -10.3%. The figure for `C#CC(N)CCC(=O)O` (centres undefined) is 13.5% (active); for `CN(C)c1nc2c(Br)c(Br)c(Br)c(Br)c2[nH]1` it is 46.6% (active). The figure for `C1COC(NC(C2CC2)C2CC2)=N1` is -6.7%; for `Clc1nccc2c1ccc1ccccc12` it is 5.5% (active); for `CCc1c(C(=O)NCCc2ccc(N3CCCCC3)cc2)[nH]c2ccc(Cl)cc12` it is 13.2% (active). The figure for `C=C(C)C1CC=C(C(=O)O)CC1` (centres undefined) is -10.6%; for `CS(=O)(=O)Nc1ccc([N+](=O)[O-])cc1Oc1ccccc1` it is 97.4% (active); for `Cc1cc(Cn2cnc3c2C[C@@H](C(=O)O)N(C(=O)C(c2ccccc2)c2ccccc2)C3)ccc1N` it is 29.8% (active). Consider `CCCCC[C@H](CC(=O)NO)C(=O)N[C@H](C(=O)N1CCC[C@H]1CO)C(C)C`, for which the inhibition was -27.8%. As for `COc1cc(C(O)C(=O)O)ccc1O` (centres undefined), the figure is 12.1% (active); as for `NC1CONC1=O` (centres undefined), 2.4% (active); as for `COc1ccccc1N1CCN(CCCNc2c(C)c(=O)n(C)c(=O)n2C)CC1`, 16.8% (active). On to `O=C1/C(=C/c2ccsc2)CC/C1=C\c1cccs1`, for which the inhibition is 17.5% (active). Regarding `COc1ccc(CCN(C)CCc2ccc(OC)c(OC)c2)cc1OC`, the inhibition is 8% (active). Consider `CCCN(CC1CC1)c1nc(C)nc(Nc2c(Cl)cc(Cl)cc2Cl)c1Cl`, for which the inhibition was 3.7% (active). On to `COc1ccccc1N1CCN(CCN(C(=O)c2ccc(F)cc2)c2ccccn2)CC1`, for which the inhibition was 27.6% (active). Take `CC(C)(C)NCC(O)c1cc(O)cc(O)c1` (centres undefined): the inhibition was 3% (active).

In the case of `CCC(=O)N1CCN(C(=O)c2ccccc2)CC1`, the inhibition is 3.1% (active). As for `COC(=O)C(N)Cc1ccc(Cl)cc1` (centres undefined), the figure is -8.3%. For `Cc1[nH]c(=O)c(C#N)cc1-c1ccncc1`, the inhibition is 15.5% (active). As for `C=C[C@H]1CN2CC[C@@H]1C[C@H]2[C@@H](O)c1ccnc2ccc(OC)cc12`, the figure is -2.4%; as for `CC(N)(Cc1ccc(O)cc1)C(=O)O` (centres undefined), 50.5% (active). As for `C[C@H](CS)C(=O)N1CCC[C@H]1C(=O)O`, the figure is -8.3%. As for `NC1=NCC2c3ccccc3Cc3ccccc3N12` (centres undefined), the figure is 2.9% (active).

Take `O=C1C2C=CC=CC2=NC(=S)N1CCN1CCC(=C(c2ccc(F)cc2)c2ccc(F)cc2)CC1` (centres undefined): the inhibition is 4.1% (active). The figure for `CC(=O)NCCc1c[nH]c2ccc(O)cc12` is 92.2% (active); for `C=C1C(=O)O[C@@H]2[C@H]3O[C@]3(C)CCC=C(C)CC[C@@H]12` it is -3.6%; for `CC1=C(C)C(=O)C(CCCCC#CCCCC#CCO)=C(C)C1=O` it is 32.9% (active). The figure for `O=[N+]([O-])c1ccc(-c2nc(-c3ccc(F)cc3)c(-c3ccncc3)[nH]2)cc1` is 92.4% (active); for `CC1CN(S(=O)(=O)c2cccc3cnccc23)CCN1` (centres undefined) it is 4.9% (active); for `CCCNCC(O)COc1ccccc1C(=O)CCc1ccccc1` (centres undefined) it is 9.1% (active). As for `CNC(=O)[C@H]1O[C@@H](n2cnc3c(NCc4cccc(I)c4)ncnc32)C(O)[C@H]1O` (some centres undefined), the figure is 14% (active); as for `Oc1ccc(-c2nc(-c3ccc(F)cc3)c(-c3ccncc3)[nH]2)cc1`, 97% (active); as for `CC[C@@H](CO)Nc1nc(NCc2ccccc2)c2ncn(C(C)C)c2n1`, 24.9% (active).

For `CN1CCc2cccc3c2C1Cc1ccc(O)c(O)c1-3` (centres undefined), the inhibition was 73.2% (active). The figure for `CNC[C@H](O)c1ccc(O)c(O)c1` is 53.5% (active); for `CCOC(=O)C12CC1/C(=N/O)c1ccccc1O2` (centres undefined) it is 11.7% (active). The figure for `C=CC(N)CCC(=O)O` (centres undefined) is -9.5%; for `C[C@]12C[C@H](O)[C@H]3[C@@H](CCC4=CC(=O)CC[C@@]43C)[C@@H]1CC[C@@H]2C(=O)CO` it is 9.4% (active). Turning to `CCCCc1oc2ccccc2c1C(=O)c1cc(I)c(OCCN(CC)CC)c(I)c1`, the inhibition was 18% (active). On to `O=C(O)c1cc2cc(F)ccc2[nH]1`, for which the inhibition is 1% (active).

As to `O=C(O)c1cc(=O)c2ccccc2[nH]1`, the inhibition was -7.5%. As for `Nc1nc2ccc(Cl)cc2c2nc(-c3ccco3)nn12`, the figure is 27.7% (active); as for `CCCn1c(=O)c2[nH]c(-c3ccc(S(=O)(=O)O)cc3)nc2n(CCC)c1=O`, 20.3% (active); as for `O=[N+]([O-])c1ccc(CSc2ncnc3c2ncn3[C@@H]2O[C@H](CO)[C@H](O)C2O)cc1` (some centres undefined), 33.9% (active). As for `O=C(NCCN1CCOCC1)c1ccc(Cl)cc1`, the figure is 5.4% (active).

As for `NC(N)=Nc1nc(CSCC/C(N)=N/S(N)(=O)=O)cs1`, the inhibition was 19.1% (active). The figure for `COc1cc(OC)c(/C=C2/C(=O)Nc3ccccc32)c(OC)c1` is 44.2% (active); for `NCCS(=O)O` it is 4.2% (active); for `C[C@H](Cc1ccccc1)Nc1ncnc2c1ncn2[C@@H]1O[C@H](CO)[C@H](O)C1O` (some centres undefined) it is -5.3%. As for `Cc1ccc([N+](=O)[O-])cc1S(=O)(=O)N(C)C`, the figure is -9.6%; as for `CC(C)(C)[C@]1(O)CCN2C[C@H]3c4ccccc4CCc4cccc(c43)[C@@H]2C1`, -3.5%. For the compound `O=C(O)CCC(=O)N1CCCC1C(=O)O` (centres undefined), the inhibition is -11.1%. As for `NCCSSCCN`, the figure is 47.5% (active); as for `Cc1cccc(/C=C/c2ccccc2)n1`, 3.6% (active). As for `Oc1ccccc1O`, the figure is 62.9% (active); as for `CC(CN(C)C)CN1c2ccccc2CCc2ccccc21` (centres undefined), 29.4% (active). As for `O=S(=O)(c1cccc2c(Cl)cccc12)N1CCCNCC1`, the figure is 7.1% (active).

Turning to `Brc1c(NC2=NCCN2)ccc2nccnc12`, the inhibition was 21.8% (active). The figure for `O=C1OC(=O)C2C3CCC(O3)C12` (centres undefined) is 9.8% (active); for `Nc1ncn([C@@H]2O[C@H](CO)[C@H](O)C2O)c(=O)n1` (some centres undefined) it is 21.3% (active); for `CNc1ncnc2c1ncn2[C@H]1C[C@H](OP(=O)(O)O)[C@@H](COP(=O)(O)O)O1` it is 13.4% (active). For `OC1(c2ccc(Cl)cc2)CCN(Cc2c[nH]c3ccccc23)CC1`, the inhibition was 14.4% (active). With `COc1ccc(NC=O)c(C(=O)CCNC(C)=O)c1`, the inhibition was -9.8%.

Take `CCCCNc1c(C(=O)OCC)c(C)nc2c1cnn2CC`: the inhibition is 12.7% (active). The figure for `CSc1nc(N)c2ncn([C@@H]3O[C+](COP(=O)([O-])OP(=O)(O)O)[C@H](O)C3O)c2n1` (some centres undefined) is 26.4% (active); for `CN(C)CCCN1c2ccccc2Sc2ccc(Cl)cc21` it is 98.2% (active). Consider `NC1(C(=O)O)CC1`, for which the inhibition is 0.9% (active). As for `Cc1cc(C(C)(C)C)cc(C)c1CC1=NCCN1`, the figure is 5% (active); as for `Clc1ccc(C(c2ccccc2Cl)C(Cl)Cl)cc1` (centres undefined), 69.1% (active).

Regarding `CC(C)(C(=O)O)c1ccc(C(O)CCCN2CCC(C(O)(c3ccccc3)c3ccccc3)CC2)cc1` (centres undefined), the inhibition was -4.1%. On to `CCCCCCCC/C=C\CCCCCCCC(=O)NCc1ccc(O)c(OC)c1`, for which the inhibition is 8% (active). The figure for `COc1nc(C)nc(Cl)c1NC1=NCCN1` is 12.9% (active); for `OC(CN1CCN(c2cccc(Cl)c2)CC1)C(c1ccccc1)c1ccccc1` (centres undefined) it is 17.3% (active). The figure for `OCCN1CCN(CCCN2c3ccccc3Sc3ccc(C(F)(F)F)cc32)CC1` is 92.8% (active); for `CN(C)CCC=C1c2ccccc2C=Cc2ccccc21` it is -6.8%.

`OC(CCN1CCCCC1)(c1ccccc1)C1CC2C=CC1C2` (centres undefined): the inhibition is 8.3% (active).

As for `CCN(CC)CCNC(=O)c1cc(Cl)c(N)cc1OC`, the inhibition was 2.2% (active).

Consider `Cc1cccc(C)c1OCC(N)C(C)C` (centres undefined), for which the inhibition is 15.4% (active).

On to `N#Cc1cc([N+](=O)[O-])c2sc(C(N)=O)[n+]([O-])c2c1`, for which the inhibition is 25.4% (active).

Take `CN1C[C@H](C(=O)N[C@]2(C)O[C@@]3(O)[C@@H]4CCCN4C(=O)[C@H](Cc4ccccc4)N3C2=O)C[C@@H]2c3cccc4[nH]cc(c34)C[C@H]21`: the inhibition is 50.6% (active).
